Reference: PubChem BioAssay (NCATS)
Values joined by “and” are separate entries in the source; they are usually repeats but may differ in a detail not shown here. Identical values can stand only once. Records with an inconclusive call do not appear. Active and inactive are the calls of the source. Unless noted, calls follow the shape of the dose curve; as a rule, active = well fitted curve in the direction sought with a large enough effect; inconclusive = small, poorly fitted or top-dose-only effect, or another doubt; inactive = no such curve, though single readings can be large; an effect the other way counts as inactive or inconclusive.

Experiments:
[1] = Cell Viability - BJ (AID 421; calls by dose curve;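 also: potency is read from the fitted curve at half-maximal effect; cells exposed to compound for 40 hours at 37 °C before readout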); conditions: BJ fibroblast viability, qHTS
Outline: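 Cytotoxicity as drop in intracellular ATP (CellTiter-Glo, 20 min RT) after 40 hr compound exposure of BJ fibroblasts at 37 °C. Titrations scaled between DMSO and 100 uM tamoxifen, Hill-fitted for AC50.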

[2] = Cell Viability - Jurkat (AID 426;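 active = dose-dependent loss of cell ATP signal giving a full or clear fitted curve, ranked by lower potency value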;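 also: potency is read from the fitted curve at half-maximal effect; cells exposed to compound for 40 hours at 37 °C before ATP read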); conditions: qHTS
Outline: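 Cells of the human T-cell leukemia line Jurkat (E6-1) are seeded at 5000 per well, treated with compound across a concentration range for 40 hours at 37 °C, then lysed with CellTiter-Glo; luminescence reports ATP.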

[3] = Cell Viability - Hek293 (AID 427;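 active = compounds whose dose-response curve shows a full or clear partial loss of cell viability, called from curve shape rather than a numeric limit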;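 also: potency is read from the fitted curve at half-maximal effect; cells exposed to compound for 40 hours at 37 °C before reading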); conditions: qHTS
Outline: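 Luminescent ATP content (CellTiter-Glo, 20 min at room temperature) was measured after a 40 hr, 37 °C compound exposure of HEK293 cells. AC50 values came from Hill-equation fits of qHTS concentration-response data normalized to DMSO and 100 uM tamoxifen.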

[4] = Cell Viability - HepG2 (AID 433; calls by dose curve;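 also: potency is read from the fitted curve at half-maximal effect; potency for ATP loss meaning cytotoxicity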); conditions: qHTS
Outline: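 Cytotoxicity read as ATP loss (CellTiter-Glo luminescence) after 40 hr compound exposure of HepG2, 1500 cells/well, 37 °C. AC50 by Hill equation; 0% set by DMSO, 100% inhibition by 100 uM tamoxifen.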

[5] = Cell Viability - SK-N-SH (AID 435; calls by dose curve; also: potency is read from the fitted curve at half-maximal effect); conditions: SK-N-SH neuroblastoma cell viability qHTS
Outline: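 qHTS cytotoxicity: CellTiter-Glo ATP luminescence after 40 h compound exposure of human neuroblastoma SK-N-SH cells at 37 °C. AC50 derived by Hill-equation fitting, with DMSO as basal and 100 uM tamoxifen as full inhibition.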

[6] = Cell Viability - Renal Proximal Tubule (AID 545); conditions: renal proximal tubule cells viability; series mostly up to 91.7 µM;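 also: 0% = DMSO only and -100% = 100 µM tamoxifen; nearly all actives have a fitted effect of over 40% in size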
Outline: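 Viability taken as intracellular ATP (CellTiter-Glo luminescence) after 40 hr, 37 °C compound treatment of primary proximal tubule cells from rat kidney, 1000 cells/well; Hill-equation fits of qHTS concentration-response data gave AC50.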

[7] = Cellular Toxicity (caspase-3) MRC-5 (AID 659); conditions: MRC-5 cells, luminescence, normalized: DMSO 0%, 10 µM staurosporine 100%; series mostly up to 91.7 µM
Outline: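 Apoptosis readout in MRC-5 cells: luciferase light generated after caspase 3/7 cleaves a peptide-aminoluciferin substrate, measured post 16 hr compound incubation at 37 °C.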

[8] = Cellular Toxicity (caspase-3) N2a (AID 665); conditions: N2a cells, luminescence, normalized: DMSO 0%, 10 µM staurosporine 100%; series mostly up to 92.2 µM;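 also: compound exposure lasted 16 h at 37 °C before readout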
Outline: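 Caspase-3/7 activation, measured as increased luminescence from aminoluciferin release, is quantified in mouse N2a cells exposed to compounds for 16 h. Values are normalized to DMSO and 10 uM staurosporine, with AC50 derived by Hill modelling.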

[9] = Cellular Toxicity (caspase-3) Renal Proximal Tubule (AID 667); conditions: renal proximal tubule cells; series mostly up to 91.7 µM;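 also: cells exposed to compound for 16 hours at 37 °C before detection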
Outline: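 Caspase 3/7 activation measured by luminescent aminoluciferin release in primary rat proximal tubule cells after 16 hr compound exposure at 37 °C. AC50 from Hill-fitted concentration-response, scaled between DMSO and 10 uM staurosporine.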

[10] = MultiTox-Fluor Cytotoxicity Assay - LYMP1-002 - Live Cells (AID 955); conditions: LYMP1-002 lymphoblastoid live-cell protease fluorescence viability; series mostly up to 46.1 µM; also: % is scaled to controls: 0 for no effect and ±100 for the full control effect
Outline: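 Cells were seeded at 2500 per well and incubated 5 hr. Compounds were then added for 16 hr at 37 C, followed by MultiTox-Fluor reagent for 60 min at room temperature and fluorescence reading of viable-cell protease signal.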

[11] = MultiTox-Fluor Cytotoxicity Assay - LYMP1-003 - Live Cells (AID 962); conditions: LYMP1-003 lymphoblastoid cells, MultiTox-Fluor live-cell protease fluorescence; series mostly up to 92.2 µM;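 also: 0% = DMSO only and full loss = 92 µM tetraoctylammonium bromide; cytotoxic hits lower the live-cell protease signal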
Outline: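 Acute cytotoxicity is scored as a drop in live-cell protease activity in human lymphoblastoid LYMP1-003 cells after 16 hr compound exposure at 37 C. AC50 values come from Hill-equation modelling of concentration-response data.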

[12] = Cell Viability - LYMP1-003 - Assay at 24 hr (AID 963); conditions: LYMP1-003 lymphoblastoid cell viability; series mostly up to 92.2 µM;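 also: plate controls were DMSO only for no effect and tetraoctylammonium bromide positive control for full effect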
Outline: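 Cytotoxicity is scored as a concentration-dependent fall in ATP-linked luciferase signal in human lymphoblastoid LYMP1-003 cells treated 24 hr at 37 C in complete culture medium.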

[13] = Cell Viability - LYMP2-021 (AID 974); conditions: LYMP2-021 lymphoblastoid cells viability; series mostly up to 92.2 µM;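 also: compound exposure lasts 24 hours at 37 °C; % is scaled to controls: 0 for no effect and ±100 for the full control effect; nearly all actives have a fitted effect of over 55% in size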
Outline: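 Loss of cellular ATP, measured with a luciferase-based CellTiter-Glo readout, serves as the toxicity signal in human lymphoblastoid cells treated for 24 hours at 37 C. Potency is reported as AC50 from a standard Hill model.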

[14] = Cell Viability - LYMP2-007 (AID 979); conditions: LYMP2-007 lymphoblastoid cell viability; series mostly up to 92.2 µM;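 also: cells exposed to compound for 24 h before reading; 0% = DMSO only and the negative end = 92 µM tetraoctylammonium bromide; nearly all actives have a fitted effect of over 60% in size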
Outline: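 Cells are seeded at 2500 per well and rested 5 hr. Compounds are then added over a concentration series for 24 hr at 37 C. CellTiter-Glo is added for 30 min at room temperature before luminescence reading.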

[15] = Cell Viability - LYMP2-016 (AID 984); conditions: LYMP2-016 lymphoblastoid cell viability, qHTS; series mostly up to 92.2 µM;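 also: cells exposed to compound for 24 hours at 37 °C; % is scaled to controls: 0 for no effect and ±100 for the full control effect; nearly all actives have a fitted effect of over 55% in size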
Outline: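 Cytotoxicity was scored by luminescent ATP content (CellTiter-Glo) after 24 h compound exposure at 37 C of a human lymphoblastoid line at 2500 cells/well. Concentration-response data were fitted to the Hill equation for AC50.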

[16] = Cell Viability - LYMP2-018 (AID 985); conditions: LYMP2-018 lymphoblastoid cells, viability (qHTS); series mostly up to 92.2 µM;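 also: compound exposure lasted 24 hr at 37 °C; plate controls were DMSO only for no effect and tetraoctylammonium bromide at 92 µM for full effect; nearly all actives have a fitted effect of over 50% in size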
Outline: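 Seed 2500 lymphoblastoid cells per well, incubate 5 hr at 37 C, add compound and incubate 24 hr at 37 C, add CellTiter-Glo, wait 30 min at room temperature, then read luminescence.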

[17] = Cell Viability - LYMP2-020 (AID 986); conditions: series mostly up to 92.2 µM;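 also: plate controls were DMSO only for no effect and tetraoctylammonium bromide at 92 µM for full effect; nearly all actives have a fitted effect of over 55% in size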
Outline: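 Seed 2500 cells per well and incubate 5 hr at 37 C. Add compounds at a concentration series and incubate 24 hr at 37 C. Add CellTiter-Glo, wait 30 min at RT, read luminescence, and fit a Hill curve for AC50.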

[18] = qHTS Assay for Identification of Small Molecule Inducers of Hypoxia Response (AID 2120; active = well fitted curve in the direction sought with a large enough effect in the signal ratio, with a control signal flat, not every such curve was filed as active; the % refers to the signal ratio; also: 0% is about no effect); conditions: hypoxia response reporter cells, beta-lactamase ratio readout; series mostly up to 104 µM
Outline: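 Cell-based qHTS for reporter induction: hypoxia response element controlled beta-lactamase in ME-180 cells. Compounds incubated 17 h at 37 degrees C; activity from blue/green (460/530 nm) ratio, inducers ranked by AC50.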

[19] = qHTS assay for small molecule agonists of the antioxidant response element (ARE) signaling pathway measured by Nrf2-dependant transcriptional activity - cell viability counter screen (AID 720653; active = well fitted curve in the direction sought with a large enough effect in the repeat runs; an effect the other way counts as inactive or inconclusive; also: % is scaled to controls: 0 for no effect and ±100 for the full control effect); conditions: ARE-bla HepG2 viability, CellTiter-Glo ATP luminescence, 16 h; active compounds read low
Outline: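 ARE-bla HepG2 cells (2,000/well) rested 5 hrs at 37C/5% CO2, then exposed to compounds in DMSO for 16 hrs. Viability was read in the same wells as intracellular ATP by luminescence, 30 min at room temperature after reagent addition.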

[20] = qHTS assay for cell viability of HEK293 cells (AID 743288); conditions: ATP luminescence (CellTiter-Glo), 18 h, active compounds read low; also: % is scaled to controls: 0 for no effect and ±100 for the full control effect; nearly all actives have a fitted effect of over 50% in size
Outline: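 Readout is luciferase-coupled ATP content (CellTiter-Glo luminescence, 30 min room temperature) as a measure of metabolically competent cells. Parental HEK293 cells were plated 5 h or more before compound addition, then treated 18 h at 37 C.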

O=C(Cc1ccccc1)OCc1ccccc1
inactive: Potency [1] > 92 µM | Potency [2] > 92 µM | Potency [3] > 92 µM | Potency [4] > 92 µM | Potency [5] > 92 µM | outcome [6] | outcome [7] | outcome [8] | outcome [9] | outcome [10] | outcome [11] | outcome [12] | Potency [13] | Potency [14] | Potency [15] | Potency [16] | Potency [17] | Potency [18] | max response [19] -10.2% | max response [20] -0.778%

CN(C)C(=O)Nc1ccc(Cl)cc1
inactive: Potency [1] > 92 µM | Potency [2] > 92 µM | Potency [3] > 92 µM | Potency [4] > 92 µM | Potency [5] > 92 µM | outcome [6] | outcome [7] | outcome [8] | outcome [9] | outcome [10] | outcome [11] | outcome [12] | Potency [13] | Potency [14] | Potency [15] | Potency [16] | Potency [17] | Potency [18] | max response [19] -16.9% and 1.13% | max response [20] 10.7% and -3.59%

Cc1cccc(N)c1C
inactive: Potency [1] > 92 µM | Potency [2] > 92 µM | Potency [3] > 92 µM | Potency [4] > 92 µM | Potency [5] > 92 µM | outcome [6] | outcome [7] | outcome [8] | outcome [9] | outcome [10] | outcome [11] | outcome [12] | Potency [13] | Potency [14] | Potency [15] | Potency [16] | Potency [17] | Potency [18] | max response [19] 1.88% | max response [20] -7.16%

O=C(O)CBr
inactive: Potency [1] > 92 µM | Potency [2] > 92 µM | Potency [3] > 92 µM | Potency [4] > 92 µM | Potency [5] > 92 µM | outcome [6] | outcome [7] | outcome [8] | outcome [9] | outcome [10] | outcome [11] | outcome [12] | Potency [13] | Potency [14] | Potency [15] | Potency [16] | Potency [17] | Potency [18] | max response [19] 9.96% | max response [20] 6.1%

C=CCCC#N
inactive: Potency [1] > 92 µM | Potency [2] > 92 µM | Potency [3] > 92 µM | Potency [4] > 92 µM | Potency [5] > 92 µM | outcome [6] | outcome [7] | outcome [8] | outcome [9] | outcome [10] | outcome [11] | outcome [12] | Potency [13] | Potency [14] | Potency [15] | Potency [16] | Potency [17] | Potency [18] | max response [19] -16.2% | max response [20] -20.1%

Oc1cc(Cl)cc(Cl)c1
inactive: Potency [1] > 92 µM | Potency [2] > 92 µM | Potency [3] > 92 µM | Potency [4] > 92 µM | Potency [5] > 92 µM | outcome [6] | outcome [7] | outcome [8] | outcome [9] | outcome [10] | outcome [11] | outcome [12] | Potency [13] | Potency [14] | Potency [15] | Potency [16] | Potency [17] | Potency [18] | max response [19] -11.3% | max response [20] 3.49%

C=CC#N
inactive: Potency [1] > 92 µM | Potency [2] > 92 µM | Potency [3] > 92 µM | Potency [4] > 92 µM | Potency [5] > 92 µM | outcome [6] | outcome [7] | outcome [8] | outcome [9] | outcome [10] | outcome [11] | outcome [12] | Potency [13] | Potency [14] | Potency [15] | Potency [16] | Potency [17] | Potency [18] | max response [19] 7.55% | max response [20] -18.6%
